Measured values published in paper PMC11006913.
Positions count from the first letter of the chain named.

Assays:
Experiment in all cases: PBM; 200 nM protein, PBS
Conditions in all cases: dsDNA, one strand shown
HOXB9 [1] = biological target: HOXB9 (Homo sapiens, UniProt P17482 171-250, T197M)
HOXC9 [2] = biological target: HOXC9 (Homo sapiens, UniProt P31274 178-260, K195R)
HOXA7 [3] = biological target: HOXA7 (Homo sapiens, UniProt P31268 116-202)
HOXC10 [4] = biological target: HOXC10 (Homo sapiens, UniProt Q9NYD6 254-340)
Sequence of HOXC10 (Homo sapiens, UniProt Q9NYD6 254-340) (Q9NYD6 254-340): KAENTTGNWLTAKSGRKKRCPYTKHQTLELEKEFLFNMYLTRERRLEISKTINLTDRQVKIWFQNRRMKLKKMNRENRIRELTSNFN

HOXB6 [5] = biological target: HOXB6 (Homo sapiens, UniProt P17509 132-218, K202E)
Sequence of HOXB6 (Homo sapiens, UniProt P17509 132-218, K202E) (P17509 132-218 K202E): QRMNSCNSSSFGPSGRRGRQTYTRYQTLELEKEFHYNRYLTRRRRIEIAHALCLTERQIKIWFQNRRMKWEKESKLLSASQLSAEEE

HOXC9 [6] = biological target: HOXC9 (Homo sapiens, UniProt P31274 178-260)
Sequence of HOXC9 (Homo sapiens, UniProt P31274 178-260) (P31274 178-260): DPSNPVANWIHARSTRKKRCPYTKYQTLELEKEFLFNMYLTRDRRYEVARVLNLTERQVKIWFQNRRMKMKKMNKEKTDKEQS

HOXC9 [7] = biological target: HOXC9 (Homo sapiens, UniProt P31274 178-260, R193K)
Sequence of HOXC9 (Homo sapiens, UniProt P31274 178-260, R193K) (P31274 178-260 R193K): as the sequence (P31274 178-260) above, with R16K counted along it

HOXC10 [8] = biological target: HOXC10 (Homo sapiens, UniProt Q9NYD6 254-340, K271E)
Sequence of HOXC10 (Homo sapiens, UniProt Q9NYD6 254-340, K271E) (Q9NYD6 254-340 K271E): as the sequence (Q9NYD6 254-340) above, with K18E counted along it

HOXC9 [9] = biological target: HOXC9 (Homo sapiens, UniProt P31274 178-260, R222W)
Sequence of HOXC9 (Homo sapiens, UniProt P31274 178-260, R222W) (P31274 178-260 R222W): as the sequence (P31274 178-260) above, with R45W counted along it

HOXA7 [10] = biological target: HOXA7 (Homo sapiens, UniProt P31268 116-202, W177C)
Sequence of HOXA7 (Homo sapiens, UniProt P31268 116-202, W177C) (P31268 116-202 W177C): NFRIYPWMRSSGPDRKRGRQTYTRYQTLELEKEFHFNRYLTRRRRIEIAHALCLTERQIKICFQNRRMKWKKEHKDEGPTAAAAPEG

HOXB6 [11] = biological target: HOXB6 (Homo sapiens, UniProt P17509 132-218)
Sequence of HOXB6 (Homo sapiens, UniProt P17509 132-218) (P17509 132-218): as the sequence (P17509 132-218 K202E) above, with E71K counted along it

VENTX [12] = biological target: T1, VENTX (Homo sapiens, UniProt O95231 78-163, R121Q)
T1 sequence: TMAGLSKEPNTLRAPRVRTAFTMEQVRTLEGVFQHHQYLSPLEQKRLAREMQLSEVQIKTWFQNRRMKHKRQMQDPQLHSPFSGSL

ALX1 [13] = biological target: ALX1 (Homo sapiens, UniProt Q15699 118-204, L144V)
Sequence of ALX1 (Homo sapiens, UniProt Q15699 118-204, L144V) (Q15699 118-204 L144V): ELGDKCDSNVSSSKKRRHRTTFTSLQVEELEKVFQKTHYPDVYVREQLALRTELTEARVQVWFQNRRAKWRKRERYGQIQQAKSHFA

ALX1 [14] = biological target: ALX1 (Homo sapiens, UniProt Q15699 118-204, L144R)
Sequence of ALX1 (Homo sapiens, UniProt Q15699 118-204, L144R) (Q15699 118-204 L144R): as the sequence (Q15699 118-204 L144V) above, with V27R counted along it

ALX1 [15] = biological target: ALX1 (Homo sapiens, UniProt Q15699 118-204)
Sequence of ALX1 (Homo sapiens, UniProt Q15699 118-204) (Q15699 118-204): as the sequence (Q15699 118-204 L144V) above, with V27L counted along it

VENTX [16] = biological target: T2, VENTX (Homo sapiens, UniProt O95231 78-163, Y115F)
T2 sequence: T1 sequence with Y38F, Q44R

PAX4 [17] = biological target: T3, PAX4 (Homo sapiens, UniProt O43316 9-242, R200K)
T3 sequence: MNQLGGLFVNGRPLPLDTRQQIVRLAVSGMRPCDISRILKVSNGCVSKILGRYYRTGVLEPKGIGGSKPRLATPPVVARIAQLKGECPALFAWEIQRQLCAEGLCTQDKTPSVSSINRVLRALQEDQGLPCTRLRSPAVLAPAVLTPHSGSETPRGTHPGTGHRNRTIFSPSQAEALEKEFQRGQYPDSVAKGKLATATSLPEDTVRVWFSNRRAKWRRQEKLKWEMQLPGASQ

PRRX1 [18] = biological target: PRRX1 (Homo sapiens, UniProt P54821 80-166, F113S)
Sequence of PRRX1 (Homo sapiens, UniProt P54821 80-166, F113S) (P54821 80-166 F113S): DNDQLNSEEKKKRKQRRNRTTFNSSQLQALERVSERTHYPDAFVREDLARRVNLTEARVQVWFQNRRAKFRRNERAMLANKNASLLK

PAX4 [19] = biological target: T4, PAX4 (Homo sapiens, UniProt O43316 9-242)
T4 sequence: T3 sequence with K192R

PAX4 [20] = biological target: T5, PAX4 (Homo sapiens, UniProt O43316 9-242, R200Q)
T5 sequence: T3 sequence with K192Q

PAX4 [21] = biological target: T6, PAX4 (Homo sapiens, UniProt O43316 9-242, F177V)
T6 sequence: T3 sequence with F169V, K192R

PAX4 [22] = biological target: T7, PAX4 (Homo sapiens, UniProt O43316 9-242, F177Y)
T7 sequence: T3 sequence with F169Y, K192R

HESX1 = HESX1 (Homo sapiens, UniProt Q9UBX0 95-180, F115L)
Sequence of HESX1 (Q9UBX0 95-180 F115L): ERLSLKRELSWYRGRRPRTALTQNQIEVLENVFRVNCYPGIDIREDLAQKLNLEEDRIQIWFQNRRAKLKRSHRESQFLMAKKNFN

PAX4 [23] = biological target: T8, PAX4 (Homo sapiens, UniProt O43316 9-242, R227W)
T8 sequence: T3 sequence with K192R, R219W

HOXA4 = HOXA4 (Homo sapiens, UniProt Q00056 201-287, W262F)
Sequence of HOXA4 (Q00056 201-287 W262F): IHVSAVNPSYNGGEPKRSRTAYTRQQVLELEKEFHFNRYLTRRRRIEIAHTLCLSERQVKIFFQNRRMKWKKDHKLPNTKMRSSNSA

PRRX1 [24] = biological target: PRRX1 (Homo sapiens, UniProt P54821 80-166)
Sequence of PRRX1 (Homo sapiens, UniProt P54821 80-166) (P54821 80-166): as the sequence (P54821 80-166 F113S) above, with S34F counted along it

SIX6 [25] = biological target: T9, SIX6 (Homo sapiens, UniProt O95475 114-200, L167I)
T9 sequence: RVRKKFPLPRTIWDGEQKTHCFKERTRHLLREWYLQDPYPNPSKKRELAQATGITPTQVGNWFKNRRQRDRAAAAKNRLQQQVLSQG

SIX6 [26] = biological target: T10, SIX6 (Homo sapiens, UniProt O95475 114-200, L143V)
T10 sequence: T9 sequence with L30V, I54L

SIX6 [27] = biological target: T11, SIX6 (Homo sapiens, UniProt O95475 114-200, H141N)
T11 sequence: T9 sequence with H28N, I54L

SIX6 [28] = biological target: T12, SIX6 (Homo sapiens, UniProt O95475 114-200, T165P)
T12 sequence: T9 sequence with T52P, I54L

SIX6 [29] = biological target: T13, SIX6 (Homo sapiens, UniProt O95475 114-200, L167M)
T13 sequence: T9 sequence with I54M

SIX6 [30] = biological target: T14, SIX6 (Homo sapiens, UniProt O95475 114-200, L143M)
T14 sequence: T9 sequence with L30M, I54L

SIX6 [31] = biological target: T15, SIX6 (Homo sapiens, UniProt O95475 114-200, L143I)
T15 sequence: T9 sequence with L30I, I54L

SIX6 [32] = biological target: T16, SIX6 (Homo sapiens, UniProt O95475 114-200, T165G)
T16 sequence: T9 sequence with T52G, I54L

HOXB9 [33] = biological target: HOXB9 (Homo sapiens, UniProt P17482 171-250)
Sequence of HOXB9 (Homo sapiens, UniProt P17482 171-250) (P17482 171-250): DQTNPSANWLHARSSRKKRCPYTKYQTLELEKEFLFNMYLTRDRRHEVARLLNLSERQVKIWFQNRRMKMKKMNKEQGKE

SIX6 [34] = biological target: T17, SIX6 (Homo sapiens, UniProt O95475 114-200, T139Q)
T17 sequence: T9 sequence with T26Q, I54L

SIX6 [35] = biological target: T18, SIX6 (Homo sapiens, UniProt O95475 114-200, T165A)
T18 sequence: T9 sequence with T52A, I54L

SIX6 [36] = biological target: T19, SIX6 (Homo sapiens, UniProt O95475 114-200, L167V)
T19 sequence: T9 sequence with I54V

SIX6 [37] = biological target: T20, SIX6 (Homo sapiens, UniProt O95475 114-200)
T20 sequence: T9 sequence with I54L

SIX6 [38] = biological target: T21, SIX6 (Homo sapiens, UniProt O95475 114-200, T165I)
T21 sequence: T9 sequence with T52I, I54L

HOXB9 [39] = biological target: HOXB9 (Homo sapiens, UniProt P17482 171-250, R186Q)
Sequence of HOXB9 (Homo sapiens, UniProt P17482 171-250, R186Q) (P17482 171-250 R186Q): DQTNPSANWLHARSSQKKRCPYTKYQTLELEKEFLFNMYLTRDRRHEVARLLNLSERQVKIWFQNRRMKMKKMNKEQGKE

VENTX [40] = biological target: T22, VENTX (Homo sapiens, UniProt O95231 78-163)
T22 sequence: T1 sequence with Q44R

VAX1 [41] = biological target: VAX1 (Homo sapiens, UniProt Q5SQQ9 86-172)
Sequence of VAX1 (Homo sapiens, UniProt Q5SQQ9 86-172) (Q5SQQ9 86-172): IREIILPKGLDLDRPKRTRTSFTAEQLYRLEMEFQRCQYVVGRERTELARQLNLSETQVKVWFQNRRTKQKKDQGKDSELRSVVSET

VAX1 [42] = biological target: VAX1 (Homo sapiens, UniProt Q5SQQ9 86-172, T142I)
Sequence of VAX1 (Homo sapiens, UniProt Q5SQQ9 86-172, T142I) (Q5SQQ9 86-172 T142I): as the sequence (Q5SQQ9 86-172) above, with T57I counted along it

VAX1 [43] = biological target: VAX1 (Homo sapiens, UniProt Q5SQQ9 86-172, K157R)
Sequence of VAX1 (Homo sapiens, UniProt Q5SQQ9 86-172, K157R) (Q5SQQ9 86-172 K157R): as the sequence (Q5SQQ9 86-172) above, with K72R counted along it

Sequence of HOXB9 (Homo sapiens, UniProt P17482 171-250, T197M) (P17482 171-250 T197M): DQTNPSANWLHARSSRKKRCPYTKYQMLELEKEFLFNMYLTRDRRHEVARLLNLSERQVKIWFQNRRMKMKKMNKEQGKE
Sequence of HOXA7 (Homo sapiens, UniProt P31268 116-202) (P31268 116-202): as the sequence (P31268 116-202 W177C) above, with C62W counted along it
Sequence of HOXC9 (Homo sapiens, UniProt P31274 178-260, K195R) (P31274 178-260 K195R): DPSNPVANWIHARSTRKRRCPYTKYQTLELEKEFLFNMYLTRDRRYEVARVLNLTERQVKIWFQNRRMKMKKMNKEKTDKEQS

ATTATTAC
binding signal (HOXB9 [1]): 10 upbm affinity estimate (log intensity, higher = more binding, comparable within an allelic series)
binding signal (HOXC9 [2]): 12.5 upbm affinity estimate (log intensity, higher = more binding, comparable within an allelic series)
binding signal (HOXA7 [3]): 11.2 upbm affinity estimate (log intensity, higher = more binding, comparable within an allelic series)
binding signal (HOXC10 [4]): 12.1 upbm affinity estimate (log intensity, higher = more binding, comparable within an allelic series)
binding signal (HOXB6 [5]): 10 upbm affinity estimate (log intensity, higher = more binding, comparable within an allelic series)
binding signal (HOXC9 [6]): 12.6 upbm affinity estimate (log intensity, higher = more binding, comparable within an allelic series)
binding signal (HOXC9 [7]): 12.5 upbm affinity estimate (log intensity, higher = more binding, comparable within an allelic series)
binding signal (HOXC10 [8]): 11.6 upbm affinity estimate (log intensity, higher = more binding, comparable within an allelic series)
binding signal (HOXC9 [9]): 11 upbm affinity estimate (log intensity, higher = more binding, comparable within an allelic series)
binding signal (HOXA7 [10]): 8.99 upbm affinity estimate (log intensity, higher = more binding, comparable within an allelic series)
binding signal (HOXB6 [11]): 11.7 upbm affinity estimate (log intensity, higher = more binding, comparable within an allelic series)

GGCGATTA
binding signal (VENTX [12]): 11 upbm affinity estimate (log intensity, higher = more binding, comparable within an allelic series)
binding signal (ALX1 [13]): 8.58 upbm affinity estimate (log intensity, higher = more binding, comparable within an allelic series)
binding signal (ALX1 [14]): 8.54 upbm affinity estimate (log intensity, higher = more binding, comparable within an allelic series)
binding signal (ALX1 [15]): 9.05 upbm affinity estimate (log intensity, higher = more binding, comparable within an allelic series)

ATAATCGG
binding signal (VENTX [12]): 10.6 upbm affinity estimate (log intensity, higher = more binding, comparable within an allelic series)
binding signal (VENTX [16]): 10.7 upbm affinity estimate (log intensity, higher = more binding, comparable within an allelic series)

ATTATAAT
binding signal (HOXB9 [1]): 10.2 upbm affinity estimate (log intensity, higher = more binding, comparable within an allelic series)
binding signal (HOXC9 [2]): 12.5 upbm affinity estimate (log intensity, higher = more binding, comparable within an allelic series)
binding signal (HOXA7 [3]): 11.3 upbm affinity estimate (log intensity, higher = more binding, comparable within an allelic series)
binding signal (PAX4 [17]): 11.8 upbm affinity estimate (log intensity, higher = more binding, comparable within an allelic series)
binding signal (PRRX1 [18]): 11.3 upbm affinity estimate (log intensity, higher = more binding, comparable within an allelic series)
binding signal (PAX4 [19]): 12.2 upbm affinity estimate (log intensity, higher = more binding, comparable within an allelic series)
binding signal (HOXB6 [5]): 10.1 upbm affinity estimate (log intensity, higher = more binding, comparable within an allelic series)
binding signal (PAX4 [20]): 12 upbm affinity estimate (log intensity, higher = more binding, comparable within an allelic series)
binding signal (PAX4 [21]): 10.8 upbm affinity estimate (log intensity, higher = more binding, comparable within an allelic series)
binding signal (HOXC10 [8]): 11.8 upbm affinity estimate (log intensity, higher = more binding, comparable within an allelic series)
binding signal (PAX4 [22]): 11.1 upbm affinity estimate (log intensity, higher = more binding, comparable within an allelic series)
binding signal (HOXC9 [9]): 11.1 upbm affinity estimate (log intensity, higher = more binding, comparable within an allelic series)
binding signal (HESX1): 7.83 upbm affinity estimate (log intensity, higher = more binding, comparable within an allelic series)
binding signal (PAX4 [23]): 11 upbm affinity estimate (log intensity, higher = more binding, comparable within an allelic series)
binding signal (HOXA7 [10]): 8.94 upbm affinity estimate (log intensity, higher = more binding, comparable within an allelic series)
binding signal (HOXA4): 11.4 upbm affinity estimate (log intensity, higher = more binding, comparable within an allelic series)
binding signal (PRRX1 [24]): 13.3 upbm affinity estimate (log intensity, higher = more binding, comparable within an allelic series)
binding signal (HOXB6 [11]): 11.8 upbm affinity estimate (log intensity, higher = more binding, comparable within an allelic series)

CAGCTGCG
binding signal (HOXB9 [1]): 8.53 upbm affinity estimate (log intensity, higher = more binding, comparable within an allelic series)
binding signal (SIX6 [25]): 9.16 upbm affinity estimate (log intensity, higher = more binding, comparable within an allelic series)
binding signal (SIX6 [26]): 9.03 upbm affinity estimate (log intensity, higher = more binding, comparable within an allelic series)
binding signal (SIX6 [27]): 9.09 upbm affinity estimate (log intensity, higher = more binding, comparable within an allelic series)
binding signal (SIX6 [28]): 9 upbm affinity estimate (log intensity, higher = more binding, comparable within an allelic series)
binding signal (SIX6 [29]): 9.04 upbm affinity estimate (log intensity, higher = more binding, comparable within an allelic series)
binding signal (SIX6 [30]): 9.22 upbm affinity estimate (log intensity, higher = more binding, comparable within an allelic series)
binding signal (SIX6 [31]): 9.01 upbm affinity estimate (log intensity, higher = more binding, comparable within an allelic series)
binding signal (SIX6 [32]): 9.19 upbm affinity estimate (log intensity, higher = more binding, comparable within an allelic series)
binding signal (HOXB9 [33]): 8.16 upbm affinity estimate (log intensity, higher = more binding, comparable within an allelic series)
binding signal (SIX6 [34]): 9.25 upbm affinity estimate (log intensity, higher = more binding, comparable within an allelic series)
binding signal (SIX6 [35]): 9.08 upbm affinity estimate (log intensity, higher = more binding, comparable within an allelic series)
binding signal (SIX6 [36]): 9.05 upbm affinity estimate (log intensity, higher = more binding, comparable within an allelic series)
binding signal (SIX6 [37]): 9.08 upbm affinity estimate (log intensity, higher = more binding, comparable within an allelic series)
binding signal (SIX6 [38]): 9.09 upbm affinity estimate (log intensity, higher = more binding, comparable within an allelic series)
binding signal (HOXB9 [39]): 8.31 upbm affinity estimate (log intensity, higher = more binding, comparable within an allelic series)

CCAGCTGC
binding signal (VENTX [12]): 8.15 upbm affinity estimate (log intensity, higher = more binding, comparable within an allelic series)
binding signal (VENTX [40]): 8.27 upbm affinity estimate (log intensity, higher = more binding, comparable within an allelic series)
binding signal (VENTX [16]): 8.21 upbm affinity estimate (log intensity, higher = more binding, comparable within an allelic series)
binding signal (VAX1 [41]): 7.42 upbm affinity estimate (log intensity, higher = more binding, comparable within an allelic series)
binding signal (VAX1 [42]): 7.3 upbm affinity estimate (log intensity, higher = more binding, comparable within an allelic series)
binding signal (VAX1 [43]): 7.2 upbm affinity estimate (log intensity, higher = more binding, comparable within an allelic series)

CCCACGCA
binding signal (VENTX [12]): 8.08 upbm affinity estimate (log intensity, higher = more binding, comparable within an allelic series)
binding signal (VENTX [40]): 7.93 upbm affinity estimate (log intensity, higher = more binding, comparable within an allelic series)
binding signal (VENTX [16]): 7.96 upbm affinity estimate (log intensity, higher = more binding, comparable within an allelic series)
binding signal (VAX1 [41]): 7.08 upbm affinity estimate (log intensity, higher = more binding, comparable within an allelic series)
binding signal (VAX1 [42]): 7.21 upbm affinity estimate (log intensity, higher = more binding, comparable within an allelic series)
binding signal (VAX1 [43]): 7.04 upbm affinity estimate (log intensity, higher = more binding, comparable within an allelic series)
